# Source: PubChem (several laboratories)
# SKKanGAS inh = SKKanGAS growth inhibition. AID 1662. 300,000 tested, 1.3% active. inhibition, % at 7.5 µM. S. pyogenes SKKanGAS, kanamycin growth, BacTiter-Glo, 6 h;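 active = mean replicate score, as percent of positive control median, at least 50; inconclusive = mean below 50 but one replicate at or above 50; inactive = mean and every replicate below 50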;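 also: strain carries kanamycin resistance gene driven by streptokinase promoter and grows in 40 µg/ml kanamycin; loss of luminescence reflects streptokinase promoter inhibition or plain growth inhibition; 0% = median of DMSO wells and 100% = positive control at its reference dose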
# IEC-6 tox-1 = kills IEC-6 intestinal cells in KLF5 counter-screen | IEC-6 cytotoxicity, luminescence viability | inhibition, % at 5 µM | 290,000 tested, 0.78% active; in the data active = inhibition above about 22%;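 also: 0% = plate median of test compound wells and 100% = cytotoxic reference compound wells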
# CSC inhib = cancer stem cell inhibition | inhibition, % at 7.5 µM | 300,000 tested, 1.1% active | cancer stem cell-like cells viability, luminescence; in the data active = inhibition above about 75%; inconclusive = no clear call, values can overlap the other calls; tested in HMLE shEcad cells
# aSyn UTR inh = MLPCN primary screen, SNCA 5' untranslated region | inhibition, % (tested at 7.5 µM) | alpha-synuclein 5'UTR reporter, inhibitor activity | 300,000 tested, 0.82% active; in the data active = inhibition above about 60%; inconclusive = no clear call, values can overlap the other calls;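 also: H4 neuroglioblastoma cells stably carrying SNCA 5'UTR luciferase fusion; 0% = DMSO wells and 100% = positive control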
# KLF5 inhibitor = suppresses KLF5 promoter-driven expression | DLD-1 KLF5 promoter-luciferase reporter, luminescence | inhibition, % at 5 µM | 290,000 tested, 0.23% active | AID 1700;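 active = inhibition above a per-plate limit of that plate's mean compound inhibition plus 3 SD, cut at about 60% in these data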;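 also: 0% = DMSO wells and 100% = LY294002 at 200 µM; higher means less KLF5 promoter-driven luciferase light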
# KLF5 inh confirm = confirmation of KLF5 inhibitors; DLD-1 KLF5 promoter firefly luciferase reporter, luminescence; inhibition, % at 4 µM; 610 tested, 79% active; AID 1834; shares compounds with KLF5 inhibitor;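 active = inhibition above a set limit taken from the earlier primary screen, cut at about 63% in these data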;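 also: 0% = DMSO wells and 100% = LY294002 at 200 µM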
# IEC-6 tox-2 = counter-screen for KLF5 inhibitors: cytotoxicity in rat IEC-6 cells. AID 1905. shares compounds with KLF5 inhibitor. inhibition, % at 4 µM. 610 tested, 56% active. IEC-6 rat intestinal cells, viability luminescence; in the data active = inhibition above about 23%;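 also: cells exposed to compounds for 48 hours before viability read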
# Numbers without * were called inactive; u = inconclusive; x = not tested or not shown; + = active, no number. Hits are enriched below; roughly 3% of the tested compounds scored in any of these assays.
SMILES,SKKanGAS inh,IEC-6 tox-1,CSC inhib,aSyn UTR inh,KLF5 inhibitor,KLF5 inh confirm,IEC-6 tox-2
COc1ccc(Cc2nnc(N/N=C/c3ccc(O)cc3)[nH]c2=O)cc1OC,-1,-3,102*,82*,65*,106*,12
CC(C)C(=O)NC(c1ccco1)c1ccc2cccnc2c1O (stereo not given),87*,13,-7,63*,67*,96*,40*
CC(=O)Nc1ccc(/C(C)=N/Nc2nc(Nc3cccc4ccccc34)nc(N3CCOCC3)n2)cc1,21,13,-3,-28,-31,x,x
Cc1ccc2occ(/C=N/NC(=O)c3ccccc3O)c(=O)c2c1,-3,-11,-7,25,64*,48,-6
CC1=NNC(=O)C1CCC(=O)N/N=C/C(Br)=C/c1ccccc1 (stereo not given),0,2,21,-2,20,x,x
Cc1ccc(N/C(=C\C(=O)c2ccccc2)C(=O)O)cc1,-7,13,-2,-158,-12,x,x
CCC(=O)NC(c1cccs1)c1ccc2cccnc2c1O (stereo not given),41,28*,106*,80*,78*,91*,81*
Cc1cc(NS(=O)(=O)c2ccc(NC(=O)CCCOc3cccc(C)c3C)cc2)no1,6,4,12,9,-3,x,x
CCN(CC)S(=O)(=O)c1ccc(N/N=C/c2ccc(O)cc2O)nc1,-1,16,112*,90*,72*,81*,9
O=C(COC(=O)Cc1n[nH]c(=O)c2ccccc12)Nc1ccc(Cl)cn1,x,x,6,x,x,x,x
CC1CCCCN1C(=O)CN1C(=O)NC2(CCCCC2C)C1=O (stereo not given),x,x,2,x,x,x,x
CCC(=O)NC(c1ccc(OC)c(OC)c1)c1cc(Cl)c2cccnc2c1O (stereo not given),56*,11,x,111*,68*,87*,30*
COc1ccc(OC)c(C2C3=C(COC3=O)Nc3cc4c(cc32)OCO4)c1 (stereo not given),5,94*,x,89*,88*,92*,82*
CC(NC(=O)CCC(=O)c1ccccc1)c1ccc(F)cc1 (stereo not given),-5,x,-10,7,x,x,x
CCNC(=S)NNC(=O)c1cc(-c2ccc(OCC)cc2)nc2ccccc12,43,14,20,56,81*,79*,0
CSc1nc(Cl)cc(Nc2ccc(O)cc2)n1,-3,3,-7,-79,-29,x,x
CSCCC(=O)N1CCC(n2nccc2NC(=O)CCCc2ccccc2)CC1,-5,6,17,-20,9,x,x
O=C(Nc1cccnc1)c1ccccc1NS(=O)(=O)c1ccc(F)cc1,3,-3,18,-5,-15,x,x
CCOC(=O)N1CCN(Cc2ccc3c(c2)OCO3)CC1,-1,-6,-13,-18,-15,x,x
CCn1c(SCC(=O)N(C)c2ccccc2)nc2c([nH]c3ccccc32)c1=O,15,13,1,20,-16,x,x
COc1ccc(N(C(=O)c2ccccc2C)S(=O)(=O)c2cccs2)cc1,-4,72*,u,31,66*,76*,62*
C=CCCN(C(C(=O)OC)C(C)C)S(=O)(=O)c1ccccc1Br (stereo not given),8,x,3,15,x,x,x
COC(=O)c1cc(Cl)cc2c(C)c(C3(O)CCCCC3)[nH]c12,43,-2,-2,4,-16,x,x
COc1ccc(Cc2nnc(NCCO)[nH]c2=O)cc1,-1,-3,-6,10,-6,x,x
CCCC(=O)NC(c1ccccc1OC)c1ccc2cccnc2c1O (stereo not given),14,101*,119*,124*,91*,97*,47*
Cc1cc(=O)oc2c3c(cc(OCC(=O)NC(Cc4ccc(Cl)cc4)C(=O)O)c12)OC(C)(C)CC3 (stereo not given),13,-4,-4,7,-4,x,x
O=C(CN(C(=O)c1csnn1)c1cccc(Cl)c1)NC1CCCCC1,8,-3,1,3,-6,x,x
COc1ccc(OC)c2[nH]c(C(=O)N/N=C/c3ccccc3O)cc12,114*,12,74,4,96*,90*,-4
